According to PubChem BioAssay (EPA / NIEHS):
“And” between values parts separate entries of the source, which are not always exact repeats. Equal values may be shown once. A structure can be active in one record and inactive in another. The source made the active and inactive calls. How the source made its calls: active means hit-call score of the fitted dose curve at least 0.9, where 1 is the maximum; inactive means score below 0.9.

Read-out: Tissue plasminogen activator (tPA), PLAT (gene 5327)
Assay: BSK_BE3C_tPA: BioMAP Diversity Plus: BE3C Assay for Tissue plasminogen activator (tPA) Biomarker Activity (AID 2283041)
Conditions: primary human bronchial epithelial cells; actives raise or lower the signal
Protocol: BSK_BE3C is a cell-based, multiplexed-readout assay that uses bronchial epithelial cell, a human lung primary cell, with measurements taken at 24 hours after chemical dosing in a 96-well plate.BSK_BE3C_tPA is an assay component measured in the BSK_BE3C assay. It measures tPA antibody related to regulation of gene expression using ELISA technology.Data from the assay component BSK_BE3C_tPA was analyzed into 1 assay endpoint. This assay endpoint, BSK_BE3C_tPA, was analyzed with bidirectional fitting relative to DMSO as the negative control and baseline of activity. Using a type of binding reporter, gain or loss-of-signal activity can be used to understand changes in the signaling as they relate to the gene PLAT. Furthermore, this assay endpoint can be referred to as a primary readout, because this assay has produced multiple assay endpoints where this one serves a signaling function. To generalize the intended target to other relatable targets, this assay endpoint is annotated to the protease intended target family, where the subfamily is serine protease.
The levels of cell surface (or secreted, indicated by the prefix "s") biomarker endpoints were measured by ELISA. Overt cytotoxicity to cells in confluent adherent cultures (all systems other than the BT system) was assessed by measuring total protein levels using sulforhodamine B (SRB) staining in parallel cultures at the time of biomarker measurements, indicated as SRB endpoints. For proliferation assays for adherent cell types, individual cell types are cultured at sub-confluence and relative cell numbers quantified by SRB staining at time points optimized for each system (48 h: 3C and CASM3C systems; 72 h: BT and HDF3CGF systems; 96 h: SAg system). SRB was performed by staining cells with 0.1% SRB after fixation with 10% TCA and reading wells at 560 nm.Viability and proliferation of PBMC (T cells) was quantified by Alamar Blue reduction for the SAg and BT systems. For PBMC viability (referred to as PBMC Cytotoxicity within the assay endpoint names), cells were plated (75,000/well in a 96-well plate) and then chemical samples added for 1 h before addition of activators, SEB and TSST-1 (20 ng/mL final concentration each). Cells were incubated for 90 h. Then, Alamar Blue (20 uL/well) (Invitrogen, Cat DAL1100) was added for 6 h, and the plates were read with a fluorescence microplate reader at 546/580 nm (excitation/emission). For PBMC proliferation, cells were plated and activated as above but incubated for only 16 h prior to addition of Alamar Blue. Plates were read after 6 h.

SMILES | outcome | AC50
[2H]C1([2H])[n+]2ccccc2-c2cccc[n+]2C1([2H])[2H] | inactive | –
Oc1ccc(Cl)cc1Cc1ccccc1 | – | 29.7 µM (active) [middle of 7 runs]
CC(C)OC(=O)Nc1cccc(Cl)c1 | inactive | –
CC(C)(C)C(O)/C(=C\c1ccc(Cl)cc1Cl)n1cncn1 (stereo not given) | – | 8.37 µM (active)
CCC(C)Nc1c([N+](=O)[O-])cc(C(C)(C)C)cc1[N+](=O)[O-] (stereo not given) | inactive | –
CC1(c2ccc(Oc3ccccc3)cc2)OC(=O)N(Nc2ccccc2)C1=O (stereo not given) | inactive | –
O=[N+]([O-])c1c(Cl)c(Cl)c(Cl)c(Cl)c1Cl | inactive | –
Clc1ccccc1-c1nnc(-c2ccccc2Cl)nn1 | inactive | –
CNC(=O)CSP(=S)(OC)OC | inactive | –
CCc1ccc(C(=O)NN(C(=O)c2cc(C)cc(C)c2)C(C)(C)C)cc1 | inactive | –
O=C(O)COc1ccc(Cl)cc1Cl | inactive | –
O=C(NC(=O)c1c(F)cccc1F)Nc1ccc(OC(F)(F)C(F)OC(F)(F)F)c(Cl)c1 (stereo not given) | inactive | –
C#CCN1C(=O)COc2cc(F)c(N3C(=O)C4=C(CCCC4)C3=O)cc21 | inactive | –
C[C@H]1[C@H](c2ccc(Cl)cc2)SC(=O)N1C(=O)NC1CCCCC1 | inactive | –
CCOc1nc(NC)nc(NC(=O)NS(=O)(=O)c2ccccc2C(=O)OC)n1 | inactive | –
N#Cc1c(Cl)c(Cl)c(Cl)c(C#N)c1Cl | – | 3.97 µM (active)
COC(=O)c1ccccc1CS(=O)(=O)NC(=O)Nc1nc(OC)cc(OC)n1 | inactive | –
O=S(=O)(O)C(F)(F)C(F)(F)C(F)(F)C(F)(F)C(F)(F)C(F)(F)C(F)(F)C(F)(F)F | inactive | 15.3 µM (active) and 16 µM (active) and 25.9 µM (active)
O=C1c2ccccc2C(=O)N1SC(Cl)(Cl)Cl | inactive | –
O=C(O)CCCOc1ccc(Cl)cc1Cl | inactive | –

SMILES | outcome | AC50
CN1CSC(=S)N(C)C1 | inactive | –
COC(=O)c1ccccc1S(=O)(=O)NC(=O)Nc1nc(C)nc(OC)n1 | inactive | –
CC(C)N(C(=O)COc1nnc(C(F)(F)F)s1)c1ccc(F)cc1 | inactive | –
CCOC1Oc2ccc(OS(C)(=O)=O)cc2C1(C)C (stereo not given) | inactive | –
Cc1[nH]c(=O)n(C(C)(C)C)c(=O)c1Cl | inactive | –
COP(=S)(OC)Oc1ccc(SC)c(C)c1 | inactive | –
CNC(=O)Oc1ccccc1OC(C)C | inactive | –
CCC(C)(C)C(=O)OC1=C(c2ccc(Cl)cc2Cl)C(=O)OC12CCCCC2 | – | 20 µM (active)
CCN(CC)C(=O)SCc1ccc(Cl)cc1 | inactive | –
COC(=O)c1ccccc1S(=O)(=O)NC(=O)N(C)c1nc(C)nc(OC)n1 | inactive | –
CCCN(CCOc1c(Cl)cc(Cl)cc1Cl)C(=O)n1ccnc1 | inactive | –
COP(=O)(OC)OC=C(Cl)Cl | inactive | –
CNC(=O)/C=C(\C)OP(=O)(OC)OC | inactive | –
COP(=S)(OC)Oc1ccc([N+](=O)[O-])cc1 | inactive | –
CC(C)(C)C(O)C(Oc1ccc(Cl)cc1)n1cncn1 (stereo not given) | inactive | –
COc1cc(OC)nc(NC(=O)NS(=O)(=O)c2cc(NC=O)ccc2C(=O)N(C)C)n1 | inactive | –
CC[C@H](C)[C@H]1O[C@]2(C=C[C@@H]1C)C[C@@H]1C[C@@H](C/C=C(\C)[C@@H](O[C@H]3C[C@H](OC)[C@@H](O[C@H]4C[C@H](OC)[C@@H](O)[C@H](C)O4)[C@H](C)O3)[C@@H](C)/C=C/C=C3\CO[C@@H]4[C@H](O)C(C)=C[C@@H](C(=O)O1)[C@]34O)O2 (tested in a mixture with another compound) | – | 5.27 µM (active)
CCS(=O)(=O)c1cccnc1S(=O)(=O)NC(=O)Nc1nc(OC)cc(OC)n1 | inactive | –
O=C(Nc1ccccc1)Nc1cnns1 | inactive | –
